How the values were obtained:
Experiment in all cases: PBM binding z-score (relative to random genomic background probes); higher = stronger binding; sequences stand for … in GC…GCGATTGACAGCGTAGAATGAAGG
[1] = system: LXRa homodimer (NR concentration 270 nM)
How it was run: (§1)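 The probes on custom Agilent 4×180K protein-binding microarrays were double-stranded, with 34-nt variable regions bearing direct-repeat seeds, single-nucleotide variants, half-site ablations and random human genomic background sequences. Incubation lasted 1 h with ligand-free nuclear receptor dimers in PBS pH 7.4, 2% milk, 0.02% Triton X-100, 1 mM DTT, 0.2 mg/mL BSA and 0.4 mg/ml salmon testes DNA. Antibodies against each partner (one per run) detected bound dimers, and fluorescence scans were regression-normalized. Binding z-scores take the random background probes as reference.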

[2] = system: LXRb homodimer (NR concentration 270 nM)
How it was run: as §1

[3] = system: PPARg:RXRa (NR concentration 180 nM, RXRa partner concentration 90 nM)
How it was run: as §1

[4] = system: PPARg:RXRa 270nM:90nM, anti-RXR (NR concentration 270 nM, RXRa partner concentration 90 nM)
How it was run: as §1

[5] = system: PPARg:RXRa 30nM:10nM, anti-RXR (NR concentration 30 nM, RXRa partner concentration 10 nM)
How it was run: as §1

[6] = system: PPARg:RXRa 90nM:30nM, anti-RXR (NR concentration 90 nM, RXRa partner concentration 30 nM)
How it was run: as §1

[7] = system: PPARg:RXRa DBDmut IVT, anti-RXR (DBD mutation: RXRa K156A/R161A, NR concentration 270 nM, RXRa partner concentration 90 nM)
How it was run: as §1

[8] = system: PPARg:RXRa IVT, anti-PPARg (NR concentration 270 nM, RXRa partner concentration 90 nM)
How it was run: as §1

[9] = system: PPARg DBDmut:RXRa IVT, anti-PPARg (DBD mutation: PPARg1 K132A/R137A, NR concentration 270 nM, RXRa partner concentration 90 nM)
How it was run: as §1

[10] = system: PPARg DBDmut IVT, anti-PPARg (DBD mutation: PPARg1 K132A/R137A, NR concentration 270 nM)
How it was run: as §1

[11] = system: PPARg homodimer (NR concentration 180 nM)
How it was run: as §1

[12] = system: PXR homodimer (NR concentration 270 nM)
How it was run: as §1

[13] = system: RARa homodimer (NR concentration 270 nM)
How it was run: as §1

[14] = system: RARb homodimer (NR concentration 270 nM)
How it was run: as §1

[15] = system: PXR:RXRa (NR concentration 270 nM, RXRa partner concentration 90 nM)
How it was run: as §1

[16] = system: RARa:RXR (NR concentration 270 nM, RXRa partner concentration 90 nM)
How it was run: as §1

[17] = system: RARb:RXRa (NR concentration 270 nM, RXRa partner concentration 90 nM)
How it was run: as §1

Sequence | PBM binding z-score [1] | PBM binding z-score [2] | PBM binding z-score [3] | PBM binding z-score [4] | PBM binding z-score [5] | PBM binding z-score [6] | PBM binding z-score [7] | PBM binding z-score [8] | PBM binding z-score [9] | PBM binding z-score [10] | PBM binding z-score [11] | PBM binding z-score [12] | PBM binding z-score [13] | PBM binding z-score [14] | PBM binding z-score [15] | PBM binding z-score [16] | PBM binding z-score [17]
CAAACGAGGTCACCGGAAGGTCAAAGTCCGCATG | 6.35 | 2.17 | 9.26 | 8.2 | 5.78 | 7.55 | 6.23 | 7.57 | 4.42 | 0.844 | 6.98 | 6.23 | 2.61 | 6.03 |  |  | 
CAAAATAGGTCAAAGGTCAAAGTCGAGCCAACCA | 6.17 | 3.52 | 13.7 | 11.5 | 12.6 | 13.3 | 8.15 | 8.59 | 3.03 | 1.57 | 4.96 | 2.02 | 3.71 | 5.5 | 7.32 | 9.14 | 
CAAACGAGGTCACAGAGGTCAAAGTCCGTGCGTA | 8.64 | 3.01 | 9.94 | 8.76 | 6.47 | 8.53 | 6.82 | 7.63 | 3.35 | 5.12 | 7.88 | 15.3 | 5.39 | 5.83 |  |  | 
CAAACGAGGTCAAAGGTCAAAGTCGAGCCAACCA | 7.06 | 4.76 | 13.9 | 11.2 | 13.8 | 13.8 | 7.13 | 8.38 | 5.96 | 5.7 | 7.87 | 5.27 | 6.67 | 5.59 |  |  | 
CGTCAAAGGTCAATGCTAGGTCAGTGAAAGCATT | 4.73 | 3.46 | 8.14 | 8.21 | 5.21 | 7.67 | 4.79 | 6.13 | 2.05 | 0.936 | 5.64 | 1.66 | 2.5 | 5.56 | 5.96 | 6.85 | 
CCTTAGGGGTCACTCCAGGTTATAGCATCGGAGT | 3.9 | 1.26 | 7.77 | 7.74 | 4.31 | 6.51 | 3.7 | 5.37 | 2.85 | 0.901 | 3.42 | 0.789 | 1.3 | 4.71 |  |  | 5.36
CAAACGAGGTCAAGGTCAAAGTCGGTTTGTGCCA | 4.79 | 2.41 | 9.01 | 7.98 | 5.75 | 7.37 | 6.4 | 7.3 | 3.16 | 1.96 | 4.15 | 4.12 | 2.66 | 5.54 |  |  | 
CGTCAAAGGTCAACTAAGGTAACGTAAAGCACGC | 3.42 | 4.64 | 9.18 | 8.77 | 6.39 | 8.42 | 5.01 | 5.93 | 1.03 | 0.957 | 4.87 | 1.59 | 3.77 | 5.33 |  | 6.58 | 
TTACCAAGGTCAAAGGTCGTTGATGCACGCCTTG | 4.68 | 1.83 |  | 8.91 | 8.91 | 10.4 | 4.35 | 6.12 | 2.16 | 2.19 | 4.12 | 2.27 | 1.08 | 4.89 |  |  | 
CTCGAAAGGTCATGCTCAGGTGAGTATACCAAAC | 3.89 | 2.44 | 7.63 | 8.05 | 4.38 | 6.89 | 4.16 | 4.89 | 1.38 | 0.849 | 3.71 | 0.752 | 2.27 | 5.14 | 5.91 | 6.85 | 
CAAACAAGGTCACAGAGGTCAAAGTCCGTGCGTA | 8.49 | 3.24 | 9.2 | 8.4 | 5.17 | 7.73 | 6.04 | 7.16 | 3.22 | 4.2 | 6.67 | 14.1 | 3.72 | 5.85 |  |  | 
TGTCAAAGGTCAAAGGTAACGTAAGTATCCACAC | 4.19 | 4.32 |  | 9.9 | 8.47 | 10.5 | 4.01 | 7.56 | 5.45 | 6.39 | 5.28 | 1.31 | 3.71 | 5.11 |  |  | 
ATCGAAAGGTCAAAGGTGAGTATACCCACCCGAA | 4.82 | 4.53 |  | 8.89 | 6.69 | 8.79 | 4.23 | 6.1 | 3.13 | 3.86 | 4.41 | 1.6 | 3.03 | 5.31 |  |  | 
ATCGAAAGGTCAACGAGGTGAGTATACACCGTTT | 4.35 | 3.41 | 8.38 | 7.87 | 5.13 | 7.2 | 3.84 | 5.68 | 2.78 | 3.38 | 5.17 | 5.16 | 3.85 | 5.51 | 6 | 6.61 | 
CGTACAAGGTCAAAGGTCAGTGAAGAGATGACGG | 3.43 | 2.4 |  | 10.1 | 11.2 | 11.9 | 5.32 | 7.09 | 2.61 | 3.6 | 5.49 | 2.17 | 4.68 | 5.35 | 7.22 | 9.15 | 5.95
CAAACGAGGTCAAGAGGTCAAAGTCCGCTTCCCG | 7.48 | 2.92 | 9.67 | 7.84 | 5.59 | 7.61 | 6.04 | 7.14 | 1.86 | 1.69 | 5.31 | 6.05 | 2.73 | 6.42 |  | 8.32 | 
CGTTCAAGGTCAAAGGTCAGTGAAGAGATGACGG | 4.39 | 2.52 |  | 9.86 | 11.2 | 11.5 | 5.39 | 6.57 | 2.57 | 1.79 | 6.36 | 3.57 | 5.48 | 5.42 | 7.19 | 8.99 | 5.89
AATACGGGGTCATCGTAGGCCAGAGTACGCACAG | 4.62 | 2.94 | 9.53 | 8.49 | 6.12 | 7.88 | 4.48 | 5.98 | 1.67 | 2.1 | 3.3 | 1.94 | 1.73 | 4.48 |  |  | 5.09

— the supplement of paper PMC6555819
